Cruzain inh noDet: cruzain (T. cruzi) inhibition without detergent. 200,000 tested, 2.3% active. purified cruzain, Z-FR-AMC fluorescence, no detergent. P25779. Potency, µM, most hits filed as inhibitors; also: nearly all actives have a fitted effect of over 40% in size
Target sequence (P25779 123-467 limits assumed): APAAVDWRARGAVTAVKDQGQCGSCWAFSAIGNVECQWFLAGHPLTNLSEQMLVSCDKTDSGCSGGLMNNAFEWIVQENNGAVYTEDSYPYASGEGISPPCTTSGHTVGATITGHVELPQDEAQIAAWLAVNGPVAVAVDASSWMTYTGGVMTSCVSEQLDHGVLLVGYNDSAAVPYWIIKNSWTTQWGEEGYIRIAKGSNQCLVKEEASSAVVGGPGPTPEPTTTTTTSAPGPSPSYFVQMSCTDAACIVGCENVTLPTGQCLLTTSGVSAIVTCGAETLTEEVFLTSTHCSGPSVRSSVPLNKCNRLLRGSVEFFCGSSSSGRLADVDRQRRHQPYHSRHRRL
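Detergent-free condition (0.00005% Triton X-100) in acetate buffer pH 5.5 with DTT. 1.5 nM enzyme and compound were pre-mixed 15 min, then 2 uM Z-FR-AMC substrate added; reaction progress from fluorescence change between first and third reads (60 s).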
Cruzain Triton: blocks cruzain activity in presence of Triton detergent; 200,000 tested, 0.43% active; Potency, µM, most hits filed as inhibitors; purified cruzain, Z-FR-AMC fluorescence, 0.01% Triton; P25779; also: nearly all actives have a fitted effect of over 40% in size
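Detergent-containing run (0.01% Triton X-100) in acetate buffer pH 5.5 with 5 mM DTT: enzyme at 1.5 nM final, 15 min compound preincubation at room temperature, then 2 uM Z-FR-AMC substrate. Activity taken as 60 s fluorescence increase at 360/450 nm.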
Each line names hits and unclear results; the compound was inactive in the other large screens. Rows were chosen to be rich in hits. Some 2.4% of all compounds tested hit in one or more screens of this group. Calls follow the shape of the dose curve; as a rule, active = well fitted curve in the direction sought with a large enough effect; inconclusive = small, poorly fitted or top-dose-only effect, or another doubt; inactive = no such curve, though single readings can be large; an effect the other way counts as inactive or inconclusive.

Cc1ccn2cc(CCNS(=O)(=O)c3ccc(F)c(C(F)(F)F)c3)nc2c1	Cruzain inh noDet 25µM
CCOC(=O)C1CCN(C(=O)C2CCN(S(=O)(=O)c3c(C)noc3/C=C/c3ccc(C)cc3)CC2)CC1	Cruzain inh noDet inconclusive
COCCn1c(=NC(=O)c2ccc(S(=O)(=O)N3CCc4ccccc4C3)cc2)sc2cc(OC)ccc21	Cruzain inh noDet 4µM
CCOC(=O)c1cc(-c2ccccc2)n(-c2cccc(C(=O)NC(C)(C)C)c2)c1C	none
COc1ccc(/C=N/NC(=S)Nc2ccccc2)cc1COc1ccccc1F	Cruzain inh noDet 12.6µM
C[n+]1c(/C=C\c2ccc(O)c3ncccc23)[se]c2ccccc21	none
N#C/C(=C\N1CCN(Cc2ccc3c(c2)OCO3)CC1)c1nc2ccccc2s1	Cruzain inh noDet 32µM
Cc1ccc(NC(=O)C(=O)c2cc(C)n(-c3ccc(F)cc3)c2C)cc1C	none
Cc1sc(NC(=O)/C=C/C(=O)O)c(C(N)=O)c1-c1ccc(C(C)(C)C)cc1	none
Cc1cc(C)c2nc(NNC(=O)c3ccc(S(=O)(=O)N4CCc5ccccc5C4)cc3)sc2c1	Cruzain inh noDet 6.3µM
c1ccc2c(c1)ccc1cc3c(ccc4ccccc43)cc12	none
N#Cc1ccc(-n2c(-c3ccccc3)nnc2-c2ccccc2)cc1C#N	Cruzain inh noDet 20µM
Cc1ccc(CNC(=O)c2sc3nc(-c4ccc(F)cc4)ccc3c2N)cc1	none
O=C(O)C[SH+]CC(=O)O.O=C(O)C[SH+]CC(=O)O.[Cu]	none
Cc1nc(NC2CCCCC2)c2nc(-c3ccccc3)n(C(C)CN(C)C)c2n1 (stereo unspecified)	none
C[C@]12C[C@H](O)C3[C@@H](CCC4=CC(=O)CC[C@@]43C)[C@@H]1CC[C@@H]2C(=O)CO (stereo partly specified)	none
O=C(c1ccc(Br)o1)N1CCN(Cc2ccc3c(c2)OCO3)CC1	none
N#Cc1ccc(-c2cccs2)nc1SCc1ccc(Cl)cc1Cl	none
COc1ccc(OC)c(CNC(=O)C2CCN(c3nc4ccccc4nc3C(F)(F)F)CC2)c1	none
CCOC(=O)CNC(=O)O[C@@H]1C(=O)c2cc(Br)ccc2O[C@H]1c1ccc2c(c1)OCO2	none
CCOc1ccc(N2C(=O)CC(S/C(N)=N/N=C/c3cccs3)C2=O)cc1 (stereo unspecified)	Cruzain inh noDet 10µM
O=C(NC1CCCC1)c1cc2c(ccc3ccccc32)o1	none
Cc1c(Cl)cccc1NC(=O)CSc1nc(=O)[nH]c2c1CCCC2	none
CCCCC(CC)COC(=O)COc1ccc(Cl)cc1Cl (stereo unspecified)	none
c1ccc(C2=NN[C@@H]3c4ccccc4-c4ccccc4N3C2)cc1	none
Cc1c(C(=O)NCC2COc3ccccc3O2)oc2ccc(S(=O)(=O)N3CCOCC3)cc12 (stereo unspecified)	none
O=C(Nc1cccc(-c2nc3ccccc3[nH]2)c1)c1cccc(NC(=O)c2ccco2)c1	Cruzain inh noDet 5.01µM, Cruzain Triton 10µM
O=C1CSC(c2cn(-c3ccccc3)nc2-c2ccc3c(c2)OCCO3)N1CCN1CCOCC1 (stereo unspecified)	Cruzain inh noDet inconclusive
C=CCCC(=O)Nc1nc(C)c(-c2csc(Nc3cc(Cl)ccc3OC)n2)s1	Cruzain inh noDet 16µM
CCOC(=O)N1CCN(C2CC(=O)N(c3ccc(C)cc3)C2=O)CC1 (stereo unspecified)	none
Cc1ccc(CO/N=C\Cc2snc(Sc3ncc(C(F)(F)F)cc3Cl)c2C#N)cc1	Cruzain inh noDet 4µM
Cc1ccc(C)c(NC(=O)C(=O)NCCc2csc3nc(-c4ccccc4C)nn23)c1	none
Oc1ccc(NCc2ccc(OCc3ccccc3)cc2)cc1	none
CCCCOC(=O)c1ccc(NC(=O)c2ccc3c(c2)CCN3S(=O)(=O)c2ccccc2)cc1	Cruzain inh noDet 12.6µM
O=C(COC(=O)CNC(=O)c1cccc([N+](=O)[O-])c1)Nc1nc2ccccc2s1	Cruzain inh noDet inconclusive
COc1ccc(N2CCN(c3oc(Cc4cccc5ccccc45)nc3C#N)CC2)cc1	Cruzain inh noDet 16µM
CC1(C)CCC(C)(C)c2c1ccc(O)c2Cc1c(O)ccc2c1C(C)(C)CCC2(C)C	none
CCCOc1ccc(Cc2nn3c(=O)/c(=C/c4ccco4)sc3nc2=O)cc1	Cruzain inh noDet 10µM
COc1cccc(OCc2cc(/C=N/NC(=O)c3ccn[nH]3)ccc2OC)c1	none
COc1ccc(/C=C(\C#N)C(N)=O)c(OC)c1	none
COc1ccc(NC(=O)Cn2c(=O)n(-c3cccc(C(F)(F)F)c3)c(=O)c3sccc32)cc1	none
Cc1ccc(-c2nc(NC(=O)CSc3nc(C)nc4sc5c(c34)CCCC5)ns2)cc1	none
O=C1c2cc(Br)ccc2O[C@@H](c2ccc3c(c2)OCO3)[C@@H]1O	none
Cc1ccc(NC(=O)c2nnn(CC(=O)Nc3ccc(C)c(Cl)c3)c2N)c(C)c1	Cruzain inh noDet 10µM
O=C1CSC(c2cn(-c3ccccc3)nc2-c2cc3ccccc3oc2=O)N1Cc1ccccc1 (stereo unspecified)	Cruzain inh noDet inconclusive, Cruzain Triton 28µM
Cc1nn(-c2ccccc2)c(N2CCCC2)c1/C=C1\N=C(c2ccccc2)OC1=O	Cruzain inh noDet 0.794µM, Cruzain Triton 1.58µM
COc1ccc(NC(=S)Nc2ccc(OCc3ccccc3)cc2)cc1OC	Cruzain inh noDet inconclusive
COc1cccc(Nc2nnc(SCc3nc4ccccc4s3)s2)c1	none
CC1CCN(c2oc(Cc3cccc4ccccc34)nc2C#N)CC1	none
